Source: PubChem BioAssay (Sanford-Burnham Center for Chemical Genomics)
Sampled rows, rich in hits. Any-hit rate of the full collection: about 4%.
TWEAK-Fn14 inh: inhibitors of TWEAK-Fn14 signaling, primary screen, luciferase reporter cells, uHTS. 360,000 compounds, 2% hits. TWEAK-stimulated Fn14 reporter cells, luciferase luminescence, 8 h. inhibition, % at 10 µM; in the data active means inhibition above about 50%
Peg3 prom inh: Peg3 promoter-driven luciferase inhibitors, primary screen, cell-based, HeLa, luciferase luminescence; AID 588405, 2011; HeLa PEG-Prom luciferase reporter, overnight; 360,000 compounds, 1.7% hits; inhibition, % at 20 µM;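 active means inhibition of at least 50% at 20 µM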
TROY signal inh: inhibitors of TROY-driven NF-kB signaling, primary screen, Q293 LMP1-TROYcd cells, NF-kB luciferase, uHTS; Q293 LMP1-TROYcd NF-kB luciferase reporter, 4 h; 360,000 compounds, 0.98% hits; inhibition, % at 10 µM; AID 1347056, 2019;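 active means compounds whose plate-normalised and pattern-corrected inhibition of the luciferase reporter signal at the single screening dose is 50% or more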
CF NFkB block: inhibitors of PAF-induced NF-kB signaling, primary screen, cell-based, GFP fluorescence, uHTS. KKLEB NF-kB-GFP reporter, GFP fluorescence overnight. inhibition, % at 5 µM. 360,000 compounds, 0.86% hits;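 active means at least 50% inhibition at 5 µM, scaled per plate between neutral and stimulator controls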;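 further: PAF is a Pseudomonas aeruginosa culture filtrate used as stimulus; plate controls were PAF-stimulated DMSO wells for no effect and unstimulated DMSO wells for full effect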
KKLEB tox: cytotoxicity in KKLEB CF airway cells, primary screen, cytotoxicity control for CF NF-kB inhibitor project, cell-based, uHTS, fluorescence assay plates | KKLEB CF airway cells viability, ATPlite luminescence, overnight; active compounds read low; cells stimulated with P. aeruginosa culture filtrate | activity change (cytotoxicity), % at 5 µM | 360,000 compounds, 0.36% hits;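 active means corrected activity change at or below -50% at 5 µM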
HIF-2a inh: HIF-2a reporter inhibitors, primary screen, luminescence, 786-0 RCC cells | AID 624352, 2012 | 360,000 compounds, 0.72% hits | inhibition, % at 18.8 µM | 786-0 RCC cells HIF-2a reporter, luciferase luminescence, overnight;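 active means inhibition of the luminescence signal of 40% or more relative to plate controls, in a single-dose primary screen at 18.75 µM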
Mdm2 MdmX conf: retested Mdm2-MdmX interaction blockers, confirmation, cell-based, luminescence, single concentration, set 2; 740 compounds, 99% hits; SaOS-2 split-luciferase Mdm2/MdmX complementation; inhibition, % at 8 µM; shares compounds with HIF-2a inh;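 active means mean inhibition of the luminescence signal across two replicates at or above 26 percent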
HIF-2a inh conf: HIF-2a reporter inhibitor retest, confirmation, luminescence, 786-0 RCC cells; shares compounds with HIF-2a inh; HIF-2a luciferase reporter luminescence, overnight; inhibition, % at 18.8 µM; 1,800 compounds, 56% hits; AID 651580, 2012;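 active means mean inhibition across four replicates of at least 40 percent at the single tested concentration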
HIF-1a counter: HIF-1a luciferase reporter signal reduction – MiaPaCa-2 cells, single concentration, counter-screen for HIF-2a inhibitor project, confirmation | shares compounds with HIF-2a inh | MiaPaCa-2 HIF-1a luciferase reporter, desferoxamine, overnight | inhibition, % at 18.8 µM | 1,800 compounds, 72% hits | AID 651589, 2012;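 active means mean inhibition of the reporter signal across four replicates at the single tested dose of 50% or more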
Active calls of the source: *; . = no result given.

SMILES	TWEAK-Fn14 inh	Peg3 prom inh	TROY signal inh	CF NFkB block	KKLEB tox	HIF-2a inh	HIF-2a inh conf	HIF-1a counter	others
CC1CN(S(=O)(=O)c2cccc(C(=O)NCCc3ccc(S(N)(=O)=O)cc3)c2)CC(C)O1 (stereo not drawn)	3	12	-34	-6	3	11	.	.
O=C(CSc1cn(CC(=O)N2CCCC2)c2ccccc12)NCC1CCCO1 (stereo not drawn)	5	10	-16	-19	-10	21	.	.
COC(=O)c1ccccc1NC(=O)C1=CC(c2cccs2)=NS(=O)(=O)N1C	2	-10	2	-38	15	8	.	.
Cc1ccc(NC(=O)C2CCC2)cc1S(=O)(=O)N1CCCCCC1	14	10	6	-9	12	-3	.	.
Cc1ccc(NS(=O)(=O)c2ccc3c(c2)NC(=O)CO3)cc1Cl	-2	19	18	2	-12	16	.	.
O=C(/C=C/c1ccc([N+](=O)[O-])cc1)c1cccs1	7	-22	-8	14	7	-65	.	.
CC(C)(C)c1ccc(/C=C(\c2nc3ccccc3[nH]2)S(=O)(=O)c2ccccc2)cc1	95*	104*	46	94*	-70*	95*	97*	108*	Mdm2 MdmX conf=103*
CN(c1ccc(F)cc1)S(=O)(=O)c1ccc(Cl)c(C(=O)Nc2ccc3c(c2)CCC3)c1	10	-7	-10	0	4	-6	.	.
COc1ccc(C[C@H](N)C(=O)N[C@H]2[C@@H](O)[C@H](n3cnc4c(N(C)C)ncnc43)O[C@@H]2CO)cc1	93*	102*	3	-18	7	95*	95*	105*	Mdm2 MdmX conf=103*
COc1cc(SC#N)ccc1N=Cc1c(C)[nH]n(-c2ccc(C)c(C)c2)c1=O	24	100*	30	3	1	14	.	.	Mdm2 MdmX conf=98*
COc1ccc2c(c1)N(C[C@H](C)CN(C)C)c1ccccc1S2	24	-12	-20	14	-1	1	.	.
CCOC(=O)C1CCN(C(=O)CCc2c(C)nc3cc(-c4ccccc4)nn3c2C)CC1	2	-50	-34	20	-5	69*	84*	45
CCOC(=O)C1(CCc2ccccc2)CCN(Cc2cc(OC)c(OC)cc2OC)CC1	13	6	-5	14	-11	19	.	.
CCC(=O)N=c1sc2c(C)cc(C)cc2n1CC(=O)OC	-24	10	0	5	-2	9	.	.
CCCN(C(=O)/C=C/c1ccco1)c1c(N)n(Cc2ccccc2)c(=O)[nH]c1=O	4	2	4	8	-2	17	.	.
CN(CCO)c1cc(Sc2nc3ccccc3s2)c2nonc2c1[N+](=O)[O-]	-12	104*	0	18	-4	86*	89*	73*
Cc1ccc(Nc2c(-c3ccccn3)nc3ccc(C)cn23)cc1	3	12	16	13	-14	-42	.	.	Mdm2 MdmX conf=86*
Cc1nc(C)c(C(=O)Nc2ncc([N+](=O)[O-])s2)o1	85*	38	33	-4	-2	56*	59*	35
CCn1c(C)nc2cc(-c3nc4n(n3)Cc3ccccc3-4)ccc21	105*	114*	.	-2	-88*	91*	.	.	Mdm2 MdmX conf=100*
CCCNC(=O)c1ccc2c(=O)n(Cc3ccco3)c(=S)[nH]c2c1	1	13	-17	-6	-11	6	.	.
